# Screening data from PubChem BioAssay.
# An excerpt weighted towards active compounds, which were near 13% of everything screened.
# USP17 block: blocks human USP17 ubiquitin-rhodamine cleavage. inhibition, % at 50 µM. A8MUK1. 47,000 tested, 6.5% active. purified USP17, Ub-rhodamine cleavage fluorescence, 3 h. AID 1645855
# Target sequence (A8MUK1 whole entry, looked up): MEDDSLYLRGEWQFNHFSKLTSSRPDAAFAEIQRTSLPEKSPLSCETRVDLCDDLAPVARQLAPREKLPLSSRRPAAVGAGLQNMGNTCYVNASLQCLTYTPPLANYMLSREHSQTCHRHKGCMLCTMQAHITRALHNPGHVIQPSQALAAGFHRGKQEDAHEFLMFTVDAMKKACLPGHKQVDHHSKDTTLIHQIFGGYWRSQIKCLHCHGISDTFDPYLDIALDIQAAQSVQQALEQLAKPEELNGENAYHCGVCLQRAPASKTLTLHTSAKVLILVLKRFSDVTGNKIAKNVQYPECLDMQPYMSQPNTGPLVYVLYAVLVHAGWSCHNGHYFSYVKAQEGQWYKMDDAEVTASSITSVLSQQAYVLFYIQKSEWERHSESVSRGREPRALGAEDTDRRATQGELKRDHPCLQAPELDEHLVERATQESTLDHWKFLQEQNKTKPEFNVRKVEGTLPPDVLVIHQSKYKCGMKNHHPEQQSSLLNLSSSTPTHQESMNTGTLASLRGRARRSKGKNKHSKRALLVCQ
# USP10 inh: inhibitors of human USP10 deubiquitinase; Q14694; purified USP10, Ub-rhodamine fluorescence, 60 min; inhibition, % at 20 µM; 47,000 tested, 1.1% active; AID 1645856
# USP30 block: inhibitors of human USP30 deubiquitinase; Q70CQ3; purified USP30, Ub-rhodamine cleavage fluorescence; inhibition, % at 25 µM; 47,000 tested, 5.3% active
# USP8 inh: inhibitors of human USP8 deubiquitinase; P40818; purified USP8, Ub-rhodamine cleavage fluorescence, 30 min; inhibition, % at 20 µM; 47,000 tested, 4.2% active; AID 1645853
# USP28 block: human USP28 deubiquitinase inhibition | Q96RU2 | purified USP28, Ub-rhodamine cleavage fluorescence, 30 min | inhibition, % at 25 µM | 47,000 tested, 3% active | AID 1645857
# An asterisk follows results filed as active; i = inactive; . = not tested or not shown. No stated cut-off is given here; in the data, active means inhibition above about 30%; inactive means the rest.
SMILES,USP17 block,USP10 inh,USP30 block,USP8 inh,USP28 block
CCOC(=O)c1cc2c(ccn2C)n1CC(=O)N1CCN(C(=O)c2ccco2)CC1,-78,-6,-486,37*,-113
COC(=O)c1ccc(NC(=O)C(=O)CC(=O)c2ccc(OC)cc2)cc1,-2,-5,-85,-106,-27
COc1ccc(CNC(=O)CC(c2cccc(F)c2)n2cccc2)cc1 (stereo not drawn),13,2,35*,-14,19
C=C1NC(=O)[C@@H](CC)NC(=O)CNC(=O)[C@H](Cc2c[nH]c3cccc(OC)c23)NC(=O)[C@H](Cc2c[nH]c3ccccc23)NC(=O)c2csc(n2)[C@@H](C)NC(=O)CN(C)C1=O,32*,-2,8,10,-2
Cc1cccc(N2CCN(c3cc(Sc4ccc5ccccc5c4)nc(N)n3)CC2)c1C,-24,-4,-65,-76,-25
CC(Nc1ccc(Oc2ccccc2)cc1)C(=O)Nc1ccc2c(c1)OCO2 (stereo not drawn),22,9,30*,27,10
CCNC(=O)N1C[C@@H](CO)[C@@H]2Oc3ccc(Cl)cc3[C@@H]21,-5,1,-20,0,-12
NS(=O)(=O)c1ccc(Cl)c(C(=O)OCc2csc(Nc3ccccc3)n2)c1,10,-2,6,16,71*
CN1C(=O)N(CC(=O)N2CCCC2c2cncc(-n3ccnc3)n2)C(=O)C12CCCCC2 (stereo not drawn),11,0,17,36*,6
COc1ccc(-c2cc(C(C)=O)c(C)n2CCC(=O)Nc2ccc(OC)cc2OC)cc1,33*,0,81*,-2,0
Cc1ccn(-c2ccc(N3CCN(C(=O)c4cccc5ccccc45)CC3)nn2)n1,.,2,-14,-8,-6
CCc1ccccc1NC(=O)Cc1csc2nc(-c3ccccc3)cn12,-2,9,19,-20,9
Cc1cc(NC(=O)Cn2c(=O)n(CCC(=O)N3CC=C(c4ccccc4)CC3)c(=O)c3ccccc32)n[nH]1,2,23,21,68*,6
COc1cc(NC(=O)Cc2cn3ccccc3n2)cc(OC)c1,-83,-3,-116,-277,-19
O=C(Nc1cc(F)c2nc(N3CCOCC3)ccc2c1)C1CCCC1,18,-3,-28,57*,-17
COc1c2c(cc3c1C(CC(=O)c1c(O)c(OC)c4occc4c1OC)[N+](C)(C)CC3)OCO2 (stereo not drawn),30,-1,39*,28,13
CCOc1ccc(-c2cc3c(=O)n(CC(=O)Nc4ccccc4OC)ccn3n2)cc1,2,0,6,-2,-1
CC(OC(=O)c1ccc2c(=O)n3c(nc2c1)CCCCC3)C(=O)NC1CCCC1 (stereo not drawn),31*,4,47*,16,23
Cc1ccccc1OCc1nc2c3cnn(C)c3ncn2n1,17,-2,35*,-1,15
CCc1cc(=O)oc2cc(OCC(=O)NC(c3ccccc3)c3ccccc3)ccc12,4,11,44*,7,14
CC1Oc2ccccc2C(=O)N(Cc2ccc([N+](=O)[O-])cc2)C1=O (stereo not drawn),3,7,28,-72,74*
COC(=O)CC1CC2=C(C(=O)c3c(O)cccc3C2=O)C(C)O1 (stereo not drawn),42*,-13,-99,-46,40*
Nc1c(-c2ccccn2)nsc1C(=O)N1CCN(c2ccccc2)CC1,2,-2,8,9,6
Fc1ccc(-c2cc(C(F)(F)F)nc(-n3nnc4ccccc43)n2)cc1,16,3,11,20,10
O=C(Nc1ccc(-n2cccc2)cc1)c1cccc([N+](=O)[O-])c1,8,19,37*,31*,8
SMILES,USP17 block,USP10 inh,USP30 block,USP8 inh,USP28 block
Cc1cnc(NC(=O)c2cc3cc(Cl)ccc3o2)s1,7,7,22,46*,3
O=C(COc1cccc(N2CCCC2=O)c1)Nc1ccc2c(c1)OCCO2,-3,0,-14,-1,36*
Cc1ccccc1NC(=O)Cn1c(C)nc2c(c1=O)CCN(Cc1ccccc1)C2,16,-14,-21,49*,-3
Cc1nc(C2CCCN2C(=O)c2ccnn2C)nc2c1CC(=O)N2Cc1ccc(F)cc1 (stereo not drawn),-3,-6,-202,40*,-45
CCNC(=O)c1ccc(N2CCNCC2)c(NS(=O)(=O)c2cc(C)ccc2C)c1,3,-3,1,36*,4
COC(=O)c1cc(Br)c(NC(=O)c2ccco2)cc1OC,39*,1,20,-1,17
CCc1nnc(-c2cc(S(=O)(=O)NC3CCCCC3)c[nH]2)o1,3,-1,5,7,3
CCCN(Cc1cc2ccccc2[nH]c1=O)C(=O)c1ccc(OC)cc1,0,1,.,-2,.
CC(=O)N1CCCCCC1C1CCN(c2nc3ccccc3o2)CC1 (stereo not drawn),-1,0,3,14,4
CC1Oc2ccc(NC(=O)c3cccc(NC(=O)c4cccs4)c3)cc2NC1=O (stereo not drawn),38*,2,-4,-16,1
Cc1ccc(-c2ncc(C(=O)Nc3ccc(Cl)cc3)c(-c3ccncc3)n2)cc1,-104,-4,i,28,-130
Cc1ccc(NC(=O)c2ccn(COc3ccc(F)cc3)n2)nc1,60*,6,8,2,10
COC1=C(OC)C(=O)C(C/C=C(/C)CC/C=C(\C)CC/C=C(\C)CC/C=C(\C)CC/C=C(\C)CC/C=C(\C)CCC=C(C)C)=C(C)C1=O,10,-1,8,-6,10
Clc1cccc(CN2CCc3nc(N4CCOCC4)ncc3C2)c1,-63,-11,-111,-107,-34
CCOc1ccc2c(c1)c(=O)c(C(=O)c1ccccc1)cn2CC(=O)Nc1ccc2c(c1)OCCO2,0,53*,69*,95*,15
Cc1ccccc1C(=O)N1CCN(CCNC(=O)C(=O)Nc2ccc(F)cc2)CC1,-9,-1,-14,-3,-12
O=C(CSc1n[nH]c2nc3ccccc3n12)Nc1ccc2[nH]c(=O)[nH]c2c1,-3,10,-22,70*,-4
CCC(CO)Nc1ncnc2c1oc1nc(CC(C)C)c3c(c12)CCC3 (stereo not drawn),-15,0,9,5,-1
COc1ccc([C@H]2C[C@@H](O)[C@@H](O)[C@@H]2NC(=O)c2cc(C)on2)cc1,9,2,35*,-5,1
CSCC[C@H](NS(=O)(=O)c1ccc(C)cc1)C(=O)N1CCC(C(=O)N[C@@H](Cc2c[nH]c3ccccc23)C(=O)O)CC1,3,0,-6,7,0
O=C(Cc1c(C(=O)O)[nH]c2ccccc12)NC1CCCc2ccccc21 (stereo not drawn),17,2,1,22,7
CC(C)(C)c1nn(-c2ccccc2)c2[nH]c(=O)c(CNCc3cccnc3)cc12,28,3,1,5,14
COc1ccc(-c2nn(C)c3sc(C(=O)N4CCN(Cc5ccc6c(c5)OCO6)CC4)cc23)cc1OC,-5,5,-10,0,-10
COc1cccc(NC(=O)c2nc3c(s2)CCNCC3)c1,8,-5,18,-14,18
CCCSc1nc(SCC(=O)Nc2nccs2)c2c3c(sc2n1)COC(C)(C)C3,-14,1,0,-25,-2
Cc1cc(N2CCN(c3ccc([N+](=O)[O-])cc3)CC2)nc2cc3c(cc12)CCC3,30*,1,21,-7,11
CS(=O)(=O)c1cnc(-c2ccncc2)nc1C1CCCN(C(=O)CCc2ccco2)C1 (stereo not drawn),0,-1,-4,3,3
